{"source": "the supplement of paper PMC3334620", "note": "The full ranking holds about 33,000 sequences; the median of “E-score (-0.5 to 0.5)” is about -0.012, and the highest 2% start at about 0.27. What follows is part of a selection rich in the highest values, with near analogues and random picks from the rest.", "data": [{"target": "T1, Vhr1 (UniProt P40522)", "T1 sequence": "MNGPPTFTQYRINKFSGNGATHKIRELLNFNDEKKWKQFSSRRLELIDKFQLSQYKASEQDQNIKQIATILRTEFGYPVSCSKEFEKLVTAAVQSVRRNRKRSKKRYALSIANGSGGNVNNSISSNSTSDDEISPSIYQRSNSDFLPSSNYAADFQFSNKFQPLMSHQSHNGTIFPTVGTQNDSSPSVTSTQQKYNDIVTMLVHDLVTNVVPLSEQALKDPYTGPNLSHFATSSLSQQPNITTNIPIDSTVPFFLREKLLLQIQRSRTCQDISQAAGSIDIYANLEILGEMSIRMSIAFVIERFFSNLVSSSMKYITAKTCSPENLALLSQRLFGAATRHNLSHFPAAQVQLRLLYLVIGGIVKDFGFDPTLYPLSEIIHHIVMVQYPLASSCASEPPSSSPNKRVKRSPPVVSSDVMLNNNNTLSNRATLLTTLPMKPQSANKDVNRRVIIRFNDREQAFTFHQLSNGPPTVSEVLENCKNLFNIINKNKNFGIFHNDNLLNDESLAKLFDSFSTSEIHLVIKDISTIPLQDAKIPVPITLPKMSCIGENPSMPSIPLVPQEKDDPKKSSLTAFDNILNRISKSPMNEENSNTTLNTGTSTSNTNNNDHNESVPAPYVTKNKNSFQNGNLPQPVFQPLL", "assay": "PBM E-score (8-mer binding enrichment) (E-score (-0.5 to 0.5)); higher = stronger / more preferred TF binding", "conditions": "protein concentration: 200 nM; construct: GST-full length", "method": "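Universal 'all 10-mer' protein binding microarrays (Agilent AMADID 015681) probed with GST-tagged S. cerevisiae TFs (full-length or DBD) made by in vitro transcription/translation (PURExpress), about 100-200 nM. Bound TF was detected with fluorescent anti-GST. Each ungapped 8-mer (which stands for itself and its reverse complement) is scored by the PBM enrichment score (E-score), a modified Wilcoxon-Mann-Whitney statistic from -0.5 to +0.5, computed with the Universal PBM Analysis Suite. Scale: above 0.35 generally sequence-specific binding.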", "values": [{"sequence": "AATAGCAC", "PBM E-score": -0.026}, {"sequence": "GTGGGTGA", "PBM E-score": 0.331}, {"sequence": "CACGCAGG", "PBM E-score": -0.0242}, {"sequence": "CACATGAA", "PBM E-score": 0.0563}, {"sequence": "CTCTGGAC", "PBM E-score": 0.0126}, {"sequence": "ACTGGCAC", "PBM E-score": -0.113}, {"sequence": "CACTGATA", "PBM E-score": 0.0775}, {"sequence": "CAATCGTA", "PBM E-score": -0.029}, {"sequence": "AGGGGCGC", "PBM E-score": 0.0808}, {"sequence": "GTACAAAA", "PBM E-score": -0.0126}, {"sequence": "CATCTATA", "PBM E-score": 0.0881}, {"sequence": "CTGTGTAA", "PBM E-score": 0.134}, {"sequence": "ACGGAGTG", "PBM E-score": 0.00137}, {"sequence": "CTTGATTC", "PBM E-score": 0.214}, {"sequence": "ACAGGTTG", "PBM E-score": 0.0217}, {"sequence": "AATTAATA", "PBM E-score": 0.102}, {"sequence": "GTAGTCAA", "PBM E-score": 0.262}, {"sequence": "ACTTCGGA", "PBM E-score": -0.00447}, {"sequence": "CCAAAAGA", "PBM E-score": -0.201}, {"sequence": "ATTTTATC", "PBM E-score": -0.13}, {"sequence": "CAAGGGCG", "PBM E-score": -0.203}, {"sequence": "AACTCAGA", "PBM E-score": 0.0696}, {"sequence": "AGTCAGTC", "PBM E-score": 0.214}, {"sequence": "GAATTTCC", "PBM E-score": -0.0327}, {"sequence": "CATGGAGA", "PBM E-score": 0.155}, {"sequence": "ACTACAAC", "PBM E-score": 0.212}, {"sequence": "CGCGACGC", "PBM E-score": -0.00297}, {"sequence": "AACCTGAG", "PBM E-score": -0.0364}, {"sequence": "AAGAGGTA", "PBM E-score": 0.0122}, {"sequence": "ATCATGCG", "PBM E-score": 0.283}, {"sequence": "AGCCATTG", "PBM E-score": 0.172}, {"sequence": "CATGCATA", "PBM E-score": 0.0152}, {"sequence": "GCGGGGGA", "PBM E-score": -0.0987}, {"sequence": "TGGTCTAA", "PBM E-score": -0.0689}, {"sequence": "GGAATCAC", "PBM E-score": 0.388}, {"sequence": "GCGGGCTA", "PBM E-score": -0.119}, {"sequence": "ACATCCCG", "PBM E-score": 0.231}, {"sequence": "ACTATATC", "PBM E-score": 0.198}, {"sequence": "CACTCATA", "PBM E-score": 0.179}, {"sequence": "ACTGATTA", "PBM E-score": 0.147}, {"sequence": "AATGCGCG", "PBM E-score": 0.193}, {"sequence": "CTAGTATA", "PBM E-score": 0.0509}, {"sequence": "GGAGAAAA", "PBM E-score": -0.292}, {"sequence": "TCGACTCA", "PBM E-score": 0.349}, {"sequence": "CTACTCAA", "PBM E-score": 0.113}, {"sequence": "ACGACGCC", "PBM E-score": -0.036}, {"sequence": "GGTCGACA", "PBM E-score": -0.0223}, {"sequence": "GAGCACTA", "PBM E-score": 0.0167}, {"sequence": "ATGACTGG", "PBM E-score": 0.298}, {"sequence": "GCACTCAC", "PBM E-score": -0.0104}, {"sequence": "TAACACGA", "PBM E-score": 0.212}, {"sequence": "GGAACCAA", "PBM E-score": 0.171}, {"sequence": "CCGCGAAG", "PBM E-score": 0.039}, {"sequence": "AGTTAGTC", "PBM E-score": 0.291}, {"sequence": "CCCCACCC", "PBM E-score": 0.36}, {"sequence": "TGTCATAA", "PBM E-score": -0.0558}, {"sequence": "GTGAATCA", "PBM E-score": 0.394}, {"sequence": "AATGGTTC", "PBM E-score": 0.212}, {"sequence": "ATAAGAAG", "PBM E-score": -0.11}, {"sequence": "CGTGAGCC", "PBM E-score": 0.0956}, {"sequence": "GCAAGTCA", "PBM E-score": 0.279}, {"sequence": "GGAAAGCC", "PBM E-score": -0.0802}, {"sequence": "AGAGTCAC", "PBM E-score": 0.43}, {"sequence": "CCCAACTC", "PBM E-score": 0.134}, {"sequence": "CTGTGTGC", "PBM E-score": 0.177}, {"sequence": "ATTGATTC", "PBM E-score": 0.171}, {"sequence": "AATTAGTC", "PBM E-score": 0.29}, {"sequence": "AAGCTCCG", "PBM E-score": -0.173}, {"sequence": "AGTCACAG", "PBM E-score": 0.425}, {"sequence": "CCACTCAG", "PBM E-score": 0.0902}, {"sequence": "ACTCACCG", "PBM E-score": 0.309}, {"sequence": "CAATCACC", "PBM E-score": 0.238}, {"sequence": "CGTTAGTC", "PBM E-score": 0.132}, {"sequence": "CATAGTCG", "PBM E-score": 0.238}, {"sequence": "GATCCCTA", "PBM E-score": -0.0993}, {"sequence": "CATGAATC", "PBM E-score": 0.31}, {"sequence": "TAATCACA", "PBM E-score": 0.222}, {"sequence": "CTGATTAC", "PBM E-score": 0.278}, {"sequence": "ATGAGTGG", "PBM E-score": 0.162}, {"sequence": "ACTCATGG", "PBM E-score": 0.317}, {"sequence": "CTTAGTAA", "PBM E-score": -0.0159}, {"sequence": "ACCCGCGG", "PBM E-score": 0.275}, {"sequence": "CCAGCTGG", "PBM E-score": 0.301}, {"sequence": "ATGCATGC", "PBM E-score": -0.0419}, {"sequence": "CGGAGCGA", "PBM E-score": 0.0369}, {"sequence": "CTCGCGAC", "PBM E-score": 0.242}]}]}
